Data from PubChem BioAssay (NCI).
“And” between values parts separate entries of the source, which are not always exact repeats. Equal values may be shown once. This is part of a sample that, as a whole, favours compounds with a hit. Of some 79,000 tested, about 15% had one in any assay. A number with no mark means an inactive call. The source made the active and inactive calls. Cut-off read from the data, not from the text of the source: active = growth inhibition above about 70%; inactive = the rest.

assay: NCI Yeast Anticancer Drug Screen. Data for the cln2 rad14 strain (AID 165);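 note: 0% = growth equal to vehicle treated cultures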; conditions: S. cerevisiae cln2 rad14 strain, at 50.0 µM (retest, dose inferred, filed as 5.0), hits give high values
How it was run: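 cln2 rad14 yeast strain; compound exposure; growth inhibition read vs vehicle controls.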

Question: Which growth inhibition does the source give for `CCCCN(C)CC(C(C)=O)C(c1ccccc1)c1c(O)c2ccccc2oc1=O` (stereo not given) here?
Answer: 6%

Question: For `O=[n+]1c2ccccc2n([O-])c2ccccc21.[Cl][Ni][Cl]`, which growth inhibition is on record?
Answer: 98% (active)

Question: For `COc1ccc(C(Cc2ccc(Cl)c(Cl)c2)NCCO)cc1` (stereo not given), which growth inhibition is on record?
Answer: 10%

Question: For `O=C(N/N=C/c1cc(Cl)cc(Cl)c1[O-])c1ccccc1O.O=C(N/N=C/c1cc(Cl)cc(Cl)c1[O-])c1ccccc1O.[Zn+2]`, which growth inhibition is on record?
Answer: 50%

Question: For `Oc1ccc(Cl)cc1Sc1cc(Cl)ccc1O`, which growth inhibition is on record?
Answer: 100% (active) and 99% (active)

Question: For `O=S(=O)([O-])[O-].[OH3+].[OH3+].[OH3+].[Ru+2].c1ccccc1`, which growth inhibition is on record?
Answer: 15%

Question: With `CCCCCC(Cn1ccnc1)c1ccc(Cl)cc1Cl` (stereo not given) as the molecule, how does the growth inhibition read?
Answer: 98% (active)

Question: For `CC1=C(CO)C(=O)OC(C(C)C2CCC3C4CC5OC56C(O)C(N5CC5)=CC(=O)C6(C)C4CCC23C)C1` (stereo not given), which growth inhibition is on record?
Answer: 57%

Question: Which growth inhibition does the source give for `CCCC[CH2][Sn]([CH2]CCCC)[CH2]CCCC.CCCC[CH2][Sn]([CH2]CCCC)[CH2]CCCC` here?
Answer: 99% (active)

Question: For `CCC[CH2][Sn]1([CH2]CCC)[O]C(=O)C(C(C)C)N=Cc2ccccc2[O]1` (stereo not given), which growth inhibition is on record?
Answer: 7%

Question: For `Oc1c(Cl)cc(-c2cc(Cl)c(O)c(Cl)c2)cc1Cl`, which growth inhibition is on record?
Answer: 98% (active)

Question: With `CC(=O)Nc1ccc(/C=N/N=C(/N)N[N+](=O)[O-])cc1` as the molecule, how does the growth inhibition read?
Answer: 1%

Question: With `CC(Br)c1ccccc1` (stereo not given) as the molecule, how does the growth inhibition read?
Answer: 7%

Question: For `C[Si]1(C)CCCCC2(C1)C(=O)NC(=O)NC2=O`, which growth inhibition is on record?
Answer: 5%

Question: With `CCCCCCCCCCCCCCCc1cccc(O)c1O` as the molecule, how does the growth inhibition read?
Answer: -8%

Question: Which growth inhibition does the source give for `CC1(C)OC2OC3C(CN(CCCl)Cc4ccccc4)OC(c4ccccc4)OC3C2O1` (stereo not given) here?
Answer: -1%

Question: With `FC(F)(F)c1nc2ccc(SSc3ccc4nc(C(F)(F)F)[nH]c4c3)cc2[nH]1` as the molecule, how does the growth inhibition read?
Answer: -32%

Question: For `O=[N+]([O-])c1csc([N+](=O)[O-])c1`, which growth inhibition is on record?
Answer: 99% (active)

Question: For `CCc1cc2c(cc1-c1csc(C/C(N)=N/O)n1)C(C)(C)CCC2(C)C`, which growth inhibition is on record?
Answer: 96% (active)

Question: With `CCCCCCCC[N+](CCCC)(CCCC)CCCC` (tested in a mixture with another compound) as the molecule, how does the growth inhibition read?
Answer: 99% (active)

Question: Which growth inhibition does the source give for `CCC[CH2][Sn]([CH2]CCC)([S]C#N)[S]C#N` here?
Answer: 97% (active)

same assay, conditions: S. cerevisiae cln2 rad14 strain, at 50.0 µM, hits give high values

Question: Which growth inhibition does the source give for `c1ccc(NC2=NCCN2)nc1` here?
Answer: 0.35%

Question: With `C[CH2][Sn]([CH2]C)([CH2]C)[O]C(=O)CO` as the molecule, how does the growth inhibition read?
Answer: 55.4%

Question: With `CC12CCC(O)CC1CCC1C2CCC2(C)C1CC1CC(=O)OC12` (stereo not given) as the molecule, how does the growth inhibition read?
Answer: 98.8% (active)

Question: With `Nc1ccc(N=Nc2ccccc2)cc1` as the molecule, how does the growth inhibition read?
Answer: 3.25%

Question: With `C[n+]1c(/C=C/c2ccc(O)c3ncccc23)[se]c2ccccc21` as the molecule, how does the growth inhibition read?
Answer: 92% (active)

Question: Which growth inhibition does the source give for `COC(=O)C1=C(C)N2CCSC2(C)C(C(=O)OC)C1c1cccc(Cl)c1` (stereo not given) here?
Answer: 69.1%

Question: With `O=[N+]([O-])/C=C/c1ccccc1` as the molecule, how does the growth inhibition read?
Answer: 98.3% (active)

Question: Which growth inhibition does the source give for `CC12CCC(O)CC1CCC1C2CCC2(C)C(C(=O)CC(O)C(F)(F)F)CCC12` (stereo not given) here?
Answer: 71.2% (active)

Question: With `CC(C)NCC(O)c1ccc(O)c(O)c1.[Pt].c1ccc([PH+](c2ccccc2)c2ccccc2)cc1.c1ccc([PH+](c2ccccc2)c2ccccc2)cc1` as the molecule, how does the growth inhibition read?
Answer: 97.8% (active)

Question: For `CCOC(=O)/C(=C\c1ccc(C(=O)OC)cc1)[Se]c1ccccc1`, which growth inhibition is on record?
Answer: 51.7%

Question: For `CC/C(=C/c1ccc2c(c1)OCO2)[N+](=O)[O-]`, which growth inhibition is on record?
Answer: 99.1% (active)

Question: With `CCOC(=O)C1=C(C)NC(=O)NC1c1ccc(N(CCCl)CCCl)cc1Cl` (stereo not given) as the molecule, how does the growth inhibition read?
Answer: -10.8%

Question: Which growth inhibition does the source give for `S=C(S)N1CCOCC1` here?
Answer: -23.9%

Question: For `CCOC(=O)c1ccccc1N`, which growth inhibition is on record?
Answer: 45.8%

Question: With `C[n+]1c(/C=C/c2ccc(O)c(O)c2)[se]c2ccccc21` as the molecule, how does the growth inhibition read?
Answer: 66.9%

Question: With `CS(=O)(=O)[O-].CS(=O)(=O)[O-].NC1CCCCC1N.[Pt+4]` (stereo not given) as the molecule, how does the growth inhibition read?
Answer: 90.9% (active)

Question: Which growth inhibition does the source give for `COc1ccc2c(c1O)-c1cccc3c1[C@@H](C2)N(CCCl)CC3` here?
Answer: 35.4%

Question: For `COC(=O)CC1(C(=O)O)CC2(Cl)C(Cl)=C(Cl)C1(Cl)C2(Cl)Cl` (stereo not given), which growth inhibition is on record?
Answer: 83.5% (active)

Question: For `CCCCN(C)CC(C(C)=O)C(c1ccccc1)c1c(O)c2ccccc2oc1=O` (stereo not given), which growth inhibition is on record?
Answer: 80.2% (active)

Question: Which growth inhibition does the source give for `O=[n+]1c2ccccc2n([O-])c2ccccc21.[Cl][Ni][Cl]` here?
Answer: 90.6% (active)

Question: For `COc1ccc(C(Cc2ccc(Cl)c(Cl)c2)NCCO)cc1` (stereo not given), which growth inhibition is on record?
Answer: 11.9%

Question: For `O=C(N/N=C/c1cc(Cl)cc(Cl)c1[O-])c1ccccc1O.O=C(N/N=C/c1cc(Cl)cc(Cl)c1[O-])c1ccccc1O.[Zn+2]`, which growth inhibition is on record?
Answer: 91.8% (active)

Question: Which growth inhibition does the source give for `Oc1ccc(Cl)cc1Sc1cc(Cl)ccc1O` here?
Answer: 99% (active) and 99.3% (active) and 99.2% (active)

Question: For `O=S(=O)([O-])[O-].[OH3+].[OH3+].[OH3+].[Ru+2].c1ccccc1`, which growth inhibition is on record?
Answer: 89.6% (active)

Question: For `CCCCCC(Cn1ccnc1)c1ccc(Cl)cc1Cl` (stereo not given), which growth inhibition is on record?
Answer: 99.7% (active)

Question: Which growth inhibition does the source give for `CC1=C(CO)C(=O)OC(C(C)C2CCC3C4CC5OC56C(O)C(N5CC5)=CC(=O)C6(C)C4CCC23C)C1` (stereo not given) here?
Answer: 28.9%

Question: With `CCCC[CH2][Sn]([CH2]CCCC)[CH2]CCCC.CCCC[CH2][Sn]([CH2]CCCC)[CH2]CCCC` as the molecule, how does the growth inhibition read?
Answer: 98.8% (active)

Question: For `CCC[CH2][Sn]1([CH2]CCC)[O]C(=O)C(C(C)C)N=Cc2ccccc2[O]1` (stereo not given), which growth inhibition is on record?
Answer: 91.6% (active)

Question: Which growth inhibition does the source give for `Oc1c(Cl)cc(-c2cc(Cl)c(O)c(Cl)c2)cc1Cl` here?
Answer: 87.6% (active)

Question: For `CC(=O)Nc1ccc(/C=N/N=C(/N)N[N+](=O)[O-])cc1`, which growth inhibition is on record?
Answer: 83.8% (active)

Question: With `CC(Br)c1ccccc1` (stereo not given) as the molecule, how does the growth inhibition read?
Answer: -2.05%

Question: Which growth inhibition does the source give for `C[Si]1(C)CCCCC2(C1)C(=O)NC(=O)NC2=O` here?
Answer: 16.5%

Question: For `CCCCCCCCCCCCCCCc1cccc(O)c1O`, which growth inhibition is on record?
Answer: -5.3%

Question: For `CC1(C)OC2OC3C(CN(CCCl)Cc4ccccc4)OC(c4ccccc4)OC3C2O1` (stereo not given), which growth inhibition is on record?
Answer: 33.8%

Question: With `FC(F)(F)c1nc2ccc(SSc3ccc4nc(C(F)(F)F)[nH]c4c3)cc2[nH]1` as the molecule, how does the growth inhibition read?
Answer: 92.3% (active)

Question: Which growth inhibition does the source give for `O=[N+]([O-])c1csc([N+](=O)[O-])c1` here?
Answer: 98.8% (active)

Question: Which growth inhibition does the source give for `CCc1cc2c(cc1-c1csc(C/C(N)=N/O)n1)C(C)(C)CCC2(C)C` here?
Answer: 89.7% (active)

Question: For `CCCCCCCC[N+](CCCC)(CCCC)CCCC` (tested in a mixture with another compound), which growth inhibition is on record?
Answer: 99.5% (active)

Question: For `CCC[CH2][Sn]([CH2]CCC)([S]C#N)[S]C#N`, which growth inhibition is on record?
Answer: 86% (active)
